The target in one assay is DDB2. Kind of assay: pooled miR-30 sensor sort-seq; sequence = guide strand. Particulars: shRNA.
TTTGCCGTCCATGTTCAGCAGG showed a sensor-assay potency score (higher = more potent) of -0.642.
Same read-out and setting: the same measure for TCCATCGAACACGTCGATCGTC: -0.818; for TAATATCCGGTAAGAATCCAGA: -0.584.
On the same count and under the same terms, the value for TCTGAGTCACATCTTCTGCTAG was -0.241.
Same read-out and setting: the same measure for TACAATCTCGGAGGTCTTCTGG: -0.449; for TCGAACACGTCGATCGTCCTCA: -0.285.
On to TTTGAAATTAGGATCTGGGTAT, for which the sensor-assay potency score (higher = more potent) is -0.00871.
Regarding AACTCGGATCTCGCTCTTCTGG, the sensor-assay potency score (higher = more potent) is -1.5.
Still for that read-out and setting: the value for TAATACAATCTCGGAGGTCTTC was -0.478.
TTCGGCTACTAGCAGACACATC showed a sensor-assay potency score (higher = more potent) of -1.25.
The sequence TCAAATAACTGCTTGATCCCTC had a sensor-assay potency score (higher = more potent) of 0.323.
Same read-out and setting: the same measure for TTGATGGTGTCTGAGCTGGCAA: -1.17; for TTTAACAAATCGCCACCTCTGC: -0.868.

The next assay deals with DDX28. The description is as above. Particulars: shRNA.
With TTGGATTTTGTGGTCATCCAGA, the sensor-assay potency score (higher = more potent) is -0.675.
Still for that read-out and setting: the value for ATAATTGACAACCAGCTCCACA was -0.971; that for TAGCTGAGAGTCTTGCCACTGC was -0.373; that for TAATCTTGCAGCGTTGGGGGGA was -0.579.
Sequence TCATCCAACACCAAGAAGGAGA returned a sensor-assay potency score (higher = more potent) of -0.925.
On the same count and under the same terms, the same measure for TTCCAGGAAGCTTTCATCCAGC: -0.626; for TAGTCCTGGAAGACTTCTCCTT: -1.12; for TTGACAACCAGCTCCACACCAG: -0.162.
Still for that read-out and setting: the same measure for TTCTGCTCTGTCACGATGCTTG: -0.667; for TTCGTCGGGACTGCGGACCGTG: -0.386; for TATGTCTCGGGAGCTCTTCTGG: -0.986.
In turn, TAGTGCGTGCAGCACACGGGGC yielded a sensor-assay potency score (higher = more potent) of -1.65.

The target in another assay is DDX49. The assay is described as above. As to conditions: shRNA.
For the sequence TTGATCTGCTCCTCGATGGCGT, the sensor-assay potency score (higher = more potent) was found to be 0.0961.
On the same count and under the same terms, the same measure for TTGATCTCACACTCTCTTCGCA: -0.0453.
The same measure, in the same setting: the same measure for TTTGATCTCACACTCTCTTCGC: -0.199.
With TGATCTCACACTCTCTTCGCAC, the sensor-assay potency score (higher = more potent) was -1.01.
TCTGTTGCGATCAGGATCCGGT yielded a sensor-assay potency score (higher = more potent) of 0.242.
Take TCATCCATCACCAGGAAGCGGA: the sensor-assay potency score (higher = more potent) was -1.17.
Same read-out and setting: the value for TTGATGACCACCTGTACCGTAG was -0.168; that for TCTTTCTGCTTCATCATGGAGT was -0.0519.
In the case of TTCTTCTTGATCTGCTCCTCGA, the sensor-assay potency score (higher = more potent) was -0.688.
The sequence TAGATGCTGGACTTGAACTTGG yielded a sensor-assay potency score (higher = more potent) of -0.112.
Turning to TTGTGGTTGATGACCACCTGTA, the sensor-assay potency score (higher = more potent) was -0.316.
TCGTACTGTGTCACCAGCGTGA had a sensor-assay potency score (higher = more potent) of -0.48.

A further assay has as its target DEF6. The description is as above. Particulars: shRNA.
As to TTGTGTAGGGACGTCTTCCCCT, the sensor-assay potency score (higher = more potent) was -0.678.
On to TGACCGGACGCTTATCTCCAGG, for which the sensor-assay potency score (higher = more potent) is -1.34.
On to TCAACTGCTTCAGCTTCTCTTC, for which the sensor-assay potency score (higher = more potent) was -0.841.
Note: reference of the scale not given here.
